Structures are written as SMILES. About 4,300 (8.3%) of roughly 52,000 compounds were called active. The sample as a whole holds a higher share of actives than the screen did. Values without a mark were called inactive. Cut-off read from the data, not from the text of the source: active = survival mostly below about 52% (no sharp cut-off); inactive = mostly above about 56%.

The test system of the assay is DeltatarO mutant. The assay can be described thus: growth inhibition of S. aureus wild type versus tarO mutant, primary screen, teichoic acid synthesis inhibitors, RN4220, OD600 (AID 463173). As to conditions: OD600, 18 h, active compounds read low, screened at 18.75 µg/mL (by protocol).
As to `CCc1ccc2c(c1)NC(c1cccnc1)=NC(c1ccc(C(C)(C)C)cc1)=N2`, the survival is 63%.
To `COc1cccc(NC(=O)CCc2nc3c(C)nn(-c4ccc(C)cc4)c3n(C)c2=O)c1` belongs 81%; to `Cc1nc2cccnc2n1-c1cccc(C(=O)NCCN(C)C)c1`, 74%; to `Cc1ccc2c(=O)cc(C(=O)Nc3sc4c(c3C(=O)NCc3ccco3)CCC4)oc2c1`, 78%.
For `CCOC(=O)c1c(C)[nH]c(CCC(=O)Nc2cc(Cl)ccc2OC)c1C` the value was 94%; for `Cc1ccccc1Cn1c(=O)n(CC2CCC(C(=O)N3CCC(C)CC3)CC2)c(=O)c2sccc21` (stereo unspecified), 73%; for `COc1ccc(NC(=O)CCn2c(=O)c3cccn3c3ccccc32)c(OC)c1`, 47% (active).
For `Cc1cccc(-c2noc(-c3ccc(N4CCN(C)CC4)c([N+](=O)[O-])c3)n2)c1` the value was 22% (active).
Turning to `O=C(Nc1ccccc1)c1ccc(S(=O)(=O)N2CCCC2)cc1`, the survival was 94%.
For `N#C/C(=C\c1ccc(OCc2ccc(Cl)cc2Cl)cc1)c1nc2ccccc2[nH]1` the value was 103%.
For `CCOC(=O)c1c(S(=O)(=O)N2CCCC(C(=O)Nc3cccc(C#N)c3)C2)c(C)n(C)c1C` (stereo unspecified) the value was 67%.
For `Cc1ccc(C2c3c(-c4ccccc4O)n[nH]c3C(=O)N2CCc2ccccc2)cc1` (stereo unspecified) the value was 32% (active); for `Cc1ccc(-c2nc3ccc(Cl)cn3c2Nc2ccc3c(c2)OCCO3)s1`, 107%; for `COc1ccc(CNC(=O)C(=O)Nc2c3c(nn2-c2ccccc2)CSC3)cc1`, 86%.
On to `COc1ccc(CCCc2nnc(SCC(=O)Nc3ccc(Cl)cc3)o2)cc1`, for which the survival was 92%.
As to `COc1cc(OC)c(NC(=O)c2ccc(-n3cnc4cccnc43)cc2)cc1Cl`, the survival is 52% (active).
On to `CCN1CCN(Cc2c(O)ccc3oc(C)c(C(=O)Nc4ccc(OC)cc4)c23)CC1`, for which the survival was 78%.
For `O=c1cc(-c2ccccc2)nc(SCc2nc(-c3ccccc3Cl)no2)[nH]1` the value was 69%; for `CCOCCCNC(=O)C(c1ccc(OC)cc1)N(Cc1cccs1)C(=O)c1ccc(NC(C)=O)cc1` (stereo unspecified), 53%.
For the compound `CCn1c(C)c(C2N3CC4(C)CN2CC(C)(C3)C4=O)c2ccccc21` (stereo unspecified), the survival was 92%.
To `Cc1nc(CC(=O)Nc2ccc(C)c(C)c2)cs1` belongs 40% (active); to `O=C(NC1CCCCC1)c1ccc(CSc2nc3cccnc3n2Cc2ccccc2)cc1`, 102%; to `CCOC(=O)c1ccc(N2C(=O)c3n[nH]c(-c4ccco4)c3C2c2ccc(C(=O)OC)cc2)cc1` (stereo unspecified), 89%.
On to `CCc1c(C)sc(NC(=O)C2c3ccccc3Oc3ccccc32)c1C(=O)OC(C)C`, for which the survival is 41% (active).
For `Cc1ccc(-c2cc(C(F)(F)F)n3nc(C(=O)Nc4sc5c(c4C#N)CCC(C)C5)cc3n2)cc1` (stereo unspecified) the value was 95%.
On to `O=C(CSc1nc2ccccc2n1Cc1ccccc1)NCc1ccccc1`, for which the survival is 95%.
For `CCCSc1ncc(Cl)c(C(=O)Nc2ccc(S(=O)(=O)Nc3ncccn3)cc2)n1` the value was 67%; for `Cc1ccc2nc(-c3c[nH]c4ccccc34)c(Nc3ccccc3C)n2c1`, 96%; for `COc1ccc(S(=O)Cc2ccc(C(=O)N3CCN(c4cccc(C)c4C)CC3)o2)cc1` (stereo unspecified), 79%.
In the case of `COc1cc(O)ccc1-c1nc2cc(C)ccn2c1Nc1ccccc1C`, the survival is 69%.
Turning to `CCCCCNC(=O)CCCCCn1c(=O)[nH]c2ccsc2c1=O`, the survival is 81%.
For `CCn1c(=O)c2sccc2n2c(CCCC(=O)N3CCN(c4ccccc4OC)CC3)nnc12` the value was 91%; for `CCCNC(=O)N1CCc2cc(OC)c(OC)cc2C1c1cc2cc3c(cc2[nH]c1=O)OCO3` (stereo unspecified), 91%.
For `COc1ccc(-c2cc(C(=O)Oc3ccc(C)cc3)c3ccccc3n2)cc1` the value was 11% (active); for `CC1CCN(c2oc(-c3ccc(COc4ccc(Cl)cc4)o3)nc2C#N)CC1`, 81%; for `COc1ccc(CC(=O)NC2CC(=O)N(c3cccc(F)c3)C2)cc1` (stereo unspecified), 94%.
To `COc1cccc(CNC(=O)c2cc(S(=O)(=O)N3CCCCC3)c[nH]2)c1` belongs 64%.
In the case of `COc1ccc2oc(=O)c(C(=O)N3CCN(c4ccc(C)cc4)CC3)cc2c1`, the survival is 91%.
For `Cc1cc(NC(=O)Cc2ccccc2)cc(-c2nc3ccccc3o2)c1O` the value was 79%; for `CCC(=O)N1c2ccccc2CC1C(=O)NCCN1CCN(c2cccc(Cl)c2)CC1` (stereo unspecified), 87%; for `CCN(CCCNC(=O)CN1N=C(c2ccc(OC)cc2)CCC1=O)c1cccc(C)c1`, 123%.
For `CCOC(=O)C1CCN(S(=O)(=O)c2cc3c4c(c2)CC(=O)N4CCC3)CC1` the value was 83%; for `CC(C)(C)OC(=O)N1CCC(c2c(C(=O)NC3CCCCC3)cnn2-c2cccc(F)c2)CC1`, 128%; for `Cc1ccc(Nc2c(-c3ccc(N4CCOCC4)cc3)nc3c(C)cccn23)cc1`, 56%.
To `CCOC(=O)c1c(C)oc2nc(C)nc(NCc3ccccc3OCC)c12` belongs 102%; to `Cc1ccc(NC(=O)c2c(C)cc(C)nc2SCC(=O)Nc2ccc(Br)cc2)cc1`, 40% (active).
On to `CCOC(=O)c1ccc(NC(=O)c2oc3c(c2C)-c2nn(Cc4ccccc4Cl)cc2CC3)cc1`, for which the survival is 68%.
As for `COCCn1c(SCC(=O)Nc2ccc(F)c(Cl)c2)nc2c(oc3ccccc32)c1=O`, the survival is 44% (active).
For `O=C1C=C(N2CCCCC2)C2(CCCCC2)O1` the value was 106%; for `CCCCCSc1nnc(-c2ccc(Br)cc2)o1`, -1% (active).
To `COc1ccc(-c2cc(C(F)(F)F)n3nc(C)c(-c4ccccc4)c3n2)cc1OC` belongs 69% (active); to `CN1CCSc2ccc(C(=O)NCc3ccccc3F)cc21`, 134%.
To `O=C(Nc1ccc2oc(-c3ccc(Br)cc3)nc2c1)c1cc2ccccc2o1` belongs 55%; to `COc1ccc(C)cc1NC(=O)NC(C)c1c(-n2cccc2)sc(C)c1C` (stereo unspecified), 44%; to `CCCCOc1ccc(C(=O)N(Cc2ccco2)Cc2ccco2)cc1`, 94%.
Take `Cc1csc(N(C)C(=O)CSc2nnc(COc3cccc4ccccc34)o2)n1`: the survival is 56%.
Turning to `O=C(NCCc1csc2nc(-c3ccc(F)cc3)nn12)c1cccc(C(F)(F)F)c1`, the survival is 78%.
To `COC(=O)c1ccc(NC(=O)C(C)N2Cc3ccccc3C2=O)cc1` (stereo unspecified) belongs 66%; to `O=C(Nc1ccc(OC(F)(F)F)cc1)C1CCCN(S(=O)(=O)c2ccc(Br)s2)C1` (stereo unspecified), 80%; to `CN(C)S(=O)(=O)n1cc(/C=C(\NC(=O)c2ccccc2)C(=O)NCCCn2ccnc2)c2ccccc21`, 104%.
For `O=CN(Cc1ccco1)C1(C(=O)NC2CCCCC2)CCCCC1` the value was 76%; for `COc1ccc(C2=NC(C)(C)N(CC(=O)Nc3cccc(C)c3)C2=O)cc1`, 76%; for `CCCCN(C)C(=O)CSc1nc2ccccc2nc1Cc1ccc(C)cc1`, 32% (active).
As for `Cc1cccc2c(=O)c(N)c[nH]c12`, the survival is 105%.
To `COc1ccc(NC(=O)c2c(C)oc3ccc(O)c(CN4CCC(C)CC4)c23)cc1Cl` belongs 55% (active); to `CN(c1ccc(C(=O)NCC2CCCO2)cc1)S(C)(=O)=O` (stereo unspecified), 74%; to `CCc1ccc2occ(CC(=O)Nc3sc4c(c3C(=O)OC)CCC4)c2c1`, 70%.
For `CC1=C(C(=O)OC2CCCCCC2)C(c2c(Cl)cccc2Cl)CC(=O)N1` (stereo unspecified) the value was 32% (active); for `CC(C)C(=O)N1C2CCC1CC(O)(c1ccccc1F)C2` (stereo unspecified), 86%; for `CCOc1ccc(CNC(=O)c2cnc3sc(N4CCC(C)CC4)nn3c2=O)cc1OC`, 74%.
As to `COc1ccc(CNc2nc(-c3ccco3)nn2S(=O)(=O)c2ccc3ccccc3c2)cc1OC`, the survival is 58% (active).
For `COc1ccc(CCNC(=O)CCCn2c(=O)c3cccn3c3ccc(F)cc32)cc1OC` the value was 43% (active); for `CC(C)(C)C(=O)Nc1cc(-c2cccc(Br)c2)nn1-c1ccccc1`, 81%.
To `O=C1CN(C(=O)COc2ccc(Cl)cc2)C(c2ccc(F)cc2)c2cc(Cl)ccc2N1` (stereo unspecified) belongs 45%; to `CCCN(CCC)c1cc(C)nc2nc(-c3ccc(Cl)cc3)nn12`, 52%; to `COc1ccc(-c2ccc(Nc3ccc(C(=O)N4CCCCCC4)cc3)nn2)cc1`, 71%.
On to `CC(=O)Nc1ccc(NC(=O)CN(C)S(=O)(=O)c2ccc3c(c2)CCCC(=O)N3)cc1`, for which the survival is 84%.
To `COc1cccc(C(=O)c2sc3nc(-c4ccccc4)cc(C(F)(F)F)c3c2N)c1` belongs 37% (active).
For `Cc1c2cnn(CC(=O)N3CCN(c4ccccc4)CC3)c(=O)c2c(C)n1Cc1ccc(F)cc1` the value was 67%; for `CCOc1ccccc1CNC(=O)c1cc2oc3ccccc3c2n1CC`, 2% (active).
To `CN1CCN(Cc2nnnn2CC2CCCO2)CC1` (stereo unspecified) belongs 95%.
On to `COc1ccc2c(c1)c1c(c(=O)n(CCc3ccccc3)c(=O)n1Cc1cccc(Cl)c1)n2C`, for which the survival was 76%.
To `Cn1c(SCc2ccccc2Cl)nc(=O)c2c1NC(=O)CC2c1cc(F)ccc1F` (stereo unspecified) belongs 45%.
On to `COc1ccc(-n2ccn(Cc3ccccc3Cl)c(=O)c2=O)cc1OC`, for which the survival is 61%.
For the compound `Cc1cccc(C)c1NC(=O)Cn1nc(C)c2sc3ccccc3c2c1=O`, the survival is 99%.
For `COc1cccc(C2CC(=O)Nc3c2ccc(C)c3C)c1OC` (stereo unspecified) the value was 94%; for `CCSc1nnc2n(-c3ccccc3)c(=O)c3c4c(sc3n12)CCCC4`, 95%.
To `COc1ccc(N2CCN(CC(O)COc3ccc(C)cc3C)CC2)cc1` (stereo unspecified) belongs 98%.
For `COc1ccc2oc(=O)cc(CN3CCN(C(=O)c4ccccc4)CC3)c2c1` the value was 41% (active).
`CCOC(=O)C1CCN(C(c2ccc(OCC)cc2)c2c(O)cc(C)n(CCOC)c2=O)CC1` (stereo unspecified): the survival is 67%.
`COc1ccc(NC(=O)Cn2c(=O)c3cccn3c3ccccc32)cc1Cl`: the survival was 42% (active).
For `O=S1(=O)c2ccccc2N(Cc2ccccc2)c2ccccc21` the value was 69%; for `Cc1ccc(C2=Nc3ccccc3N(CC(=O)NCc3ccc(F)cc3)C(=O)C2)cc1C`, 90%.
For `O=C(Nc1ccc2oc(-c3cccnc3)nc2c1)c1cccc(Br)c1` the value was 62%; for `COc1cccc(COC(=O)c2ccc(-c3nnn(Cc4cccc(OC)c4)n3)cc2)c1`, 67%.
As to `CCOc1ccc(-c2cc(C(=O)Nc3ccc(NC(C)=O)cc3)no2)cc1`, the survival is 61%.

These data come from PubChem BioAssay AID463173 (ICCB-Longwood Screening Facility, Harvard Medical School, 2010).
